Hits are enriched below; roughly 19% of the tested compounds scored in any of these assays.
HT1080-NT tox: kills 2HG-producing HT-1080-NT fibrosarcoma cells; Potency, µM (titrated, usually from 46.1 µM), actives largely listed as cytotoxic; 360,000 compounds, 1.6% hits; HT-1080-NT fibrosarcoma viability, CellTiter-Glo ATP luminescence, 48 h;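 also: NT is the 2HG producing partner of a matched IDH1 knockdown line; nearly all actives have a fitted effect of over 55% in size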
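Fibrosarcoma NT cells, 750 per well in 5% FBS RPMI, were exposed to compound for 48 hours. Viability: CellTiter-Glo luminescence.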
HT1080 IDH1KD tx: kills HT-1080 cells with IDH1 knockdown; 360,000 compounds, 2% hits; Potency, µM (highest dose often 46.1 µM), actives largely listed as cytotoxic; HT-1080 IDH1 knockdown viability, ATP luminescence, 48 h
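Luminescent ATP read-out (CellTiter-Glo, 10 min at room temperature) after 48 h compound exposure at 37 °C gave viability of IDH1-knockdown HT-1080 cells. Activity was normalised to DMSO and cell-free wells, then fitted as concentration-response curves.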
DT40 TDP1 CPT: DT40-hTDP1 cell growth loss with CPT | chicken DT40 Tdp1-/-;hTDP1 cells + 20 nM CPT, ATP luminescence, 48 h | AID 686979 | 420,000 compounds, 12% hits | Potency, µM (doses to about 46.2 µM), most hits filed as inhibitors; also: nearly all actives have a fitted effect of over 55% in size
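Chicken DT40 Tdp1-/- cells complemented with human TDP1, 400 cells/well, exposed to compounds plus 20 nM camptothecin for at least 48 h at 37 C; viability read as ATP content by CellTiter-Glo luminescence.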
KB-V1 cytotox: kills drug-selected multidrug resistant KB-V1 cells. KB-V1 MDR cells viability, CellTiter-Glo, 72 h. Potency, µM (series often up to 46.1 µM), usual class: cytotoxic. 400,000 compounds, 3.4% hits. AID 1347076; also: nearly all actives have a fitted effect of over 60% in size
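Cells of the MDR subline KB-V1 are plated, dosed with compound at multiple concentrations, and incubated 72 h at 37 degrees C; CellTiter-Glo is then added and luminescence read after 10 min.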
KB-3-1 cytotox: KB-3-1 parental cell cytotoxicity | KB-3-1 viability, CellTiter-Glo ATP luminescence, 72 h | 400,000 compounds, 1.4% hits | Potency, µM (top dose mostly 46.1 µM), most hits filed as cytotoxic | AID 1347075; also: nearly all actives have a fitted effect of over 60% in size
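Multi-concentration cytotoxicity screen in KB-3-1 cells grown in DMEM lacking phenol red with 10% FBS. After 72 h at 37 °C with compound, ATP-dependent luminescence was recorded.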
TDP1 cell noCPT: qHTS for Inhibitors of human tyrosyl-DNA phosphodiesterase 1 (TDP1): qHTS in cells in absence of CPT | DT40 Tdp1-/- hTDP1 cells, no CPT, ATP luminescence, 48 h | Potency, µM (top dose mostly 46.2 µM), actives largely listed as inhibitors | 420,000 compounds, 15% hits | AID 686978, 2013; also: nearly all actives have a fitted effect of over 55% in size
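Growth kinetics read by CellTiter-Glo luminescence after ≥48 hr at 37 °C. Cells: DT40 Tdp1-/- stably carrying human TDP1, 400 per well, compound exposure in the absence of CPT (DMSO vehicle).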
Numbers stand for hits; n = inactive; u = inconclusive; x = not tested or not shown; [ ] = remark or other dose. Calls follow the shape of the dose curve; as a rule, active = well fitted curve in the direction sought with a large enough effect; inconclusive = small, poorly fitted or top-dose-only effect, or another doubt; inactive = no such curve, though single readings can be large; an effect the other way counts as inactive or inconclusive.

SMILES | HT1080-NT tox | HT1080 IDH1KD tx | DT40 TDP1 CPT | KB-V1 cytotox | KB-3-1 cytotox | TDP1 cell noCPT
Cc1ccc(N2CC(NC(=O)c3cccs3)CC2=O)cc1 (stereo unspecified) | x | x | n | x | x | n
Cc1ccccc1OCC(O)CN (stereo unspecified) | n | n | n | n | n | n
O=C(Nc1ccc(Br)cc1F)c1cc(S(=O)(=O)NCc2ccc(F)cc2)ccc1F | x | x | n | x | x | u
Cc1nn(Cc2ccccc2Cl)c(C)c1NC(=O)NC12CC3CC(CC(C3)C1)C2 | u | u | u | n | u | u
Cn1nc(C(=O)NCCc2ccc(Cl)cc2)c2c1-c1ccccc1S(=O)(=O)C2 | n | n | u | n | n | 29µM
O=C(CSCCc1ccccn1)Nc1ccccn1 | n | n | n | n | u | n
C[C@]1(O)CC(=O)C=C[C@H]1Nc1ccccc1 | 20.6µM | u | u | n | u | 18.4µM
CCOc1ccc(N(CC(=O)N2CCN(Cc3ccccc3)CC2)S(C)(=O)=O)cc1 | n | n | n | n | n | n
CC(=O)c1ccc(N2CCN(C(=O)c3cc4c(-c5ccccc5F)nn(C)c4s3)CC2)cc1 | n | n | 18µM | n | n | 18µM
Cc1cc(C(=O)N/N=C/c2ccc([N+](=O)[O-])s2)n[nH]1 | n | n | 5.8µM | n | u | 5.17µM
Cc1ccc(-c2nc(CCNC(=O)C(=O)Nc3ccc(C)c(C)c3)cs2)cc1 | x | x | n | x | x | n
CCc1ccc(S(=O)(=O)c2nnn(-c3cccc(C)c3)c2N)cc1 | x | x | 21µM | n | n | 15µM
COc1cccc(NC(=O)C(Cc2ccccc2)NS(=O)(=O)c2ccc3c(c2)c(=O)n(C)c(=O)n3C)c1 (stereo unspecified) | x | x | n | u | n | u
C=C(C)C1CCC(C)=C1CC(C)(C)/C=N\n1cnnc1 (stereo unspecified) | n | n[9.24 µM] | 10.3µM | 14.6µM | n | 20.6µM
Cc1ccccc1C(=O)Nc1cccc(NC(=S)NC(=O)c2cccs2)c1 | n | n | n | n | n | u
CSCCC(NS(=O)(=O)c1ccc(C)cc1)C(=O)NC1CCCCCC1 (stereo unspecified) | n | n | u | n | n | 20.6µM
CCCN(CCC)c1ccc(/C=C/c2ccc3cc(OCC)ccc3n2)cc1 | n | n | u | n | n | 23µM
Cc1cc(C)cc(OCC(=O)Nc2cccc(-c3nnc(-c4ccco4)o3)c2)c1 | n | n | u | 15µM | n | u
CCOc1cc(CNc2ccc3cn[nH]c3c2)ccc1OC | n | u | u | u | n | 21µM
CC(C)(C)n1nnnc1C(c1cccnc1)N1CCN(c2cccc(C(F)(F)F)c2)CC1 (stereo unspecified) | n | n | 18µM | u | n | 21µM
COc1cc2c(cc1OC)C(COc1ccc(F)cc1)N(C(C)=O)CC2 (stereo unspecified) | n | n | n | n | n | n
COc1ccc(C2CC(=O)CCN2S(=O)(=O)c2ccc(C)cc2)cc1 (stereo unspecified) | n | n | u | n | n | u
CCCCC(CC)COC(=O)C(C#N)=C(c1ccccc1)c1ccccc1 (stereo unspecified) | n | u | u | u | n | 18µM
C[C@@H]1CC[C@@]2(O[C@@H](CCO)C[C@H](O)[C@H]2O)O1 | n | n | n | n | n | n
Cc1ccccc1OCC(=O)Nc1cc(S(=O)(=O)N2CCOCC2)ccc1N1CCCC1 | n | n | u | n | n | u
SMILES | HT1080-NT tox | HT1080 IDH1KD tx | DT40 TDP1 CPT | KB-V1 cytotox | KB-3-1 cytotox | TDP1 cell noCPT
COc1ccc2cnnc(SCC(=O)Nc3ccc(C(=O)O)cc3)c2c1OC | n | n | n | u | n | n
CC1=C(C(=O)Nc2ccc(Cl)cc2)C(C(C)C)n2nc(SCc3cccc(C)c3)nc2N1 (stereo unspecified) | x | x | u | u | n | u
O=C(COc1ccc(Cl)cc1Cl)Nc1ccc(-c2ccc(N3CCOCC3)nn2)cc1 | n | n | n | n | n | u
O=C(COC(=O)Cc1ccc(-c2ccccc2)cc1)NCc1ccc(F)cc1 | n | n | 6.5µM | n | n | u
CNc1cncc(-c2cccc(O)c2)n1 | n | n | u | n | n | n
O=C(c1ccc(F)cc1)C1CCN(C(=O)c2ccccc2F)CC1 | n | n | n | n | n | u
C(=NN1CCCCCC1)c1ccc2ccccc2n1 | 6.51µM | u | u | n | u | 16.4µM
COc1ccccc1NC(=O)CN1CCN(Cc2ccccc2)CC1 | n | n | n | 10µM | n | n
CC(C)C(=O)Nc1cccc(C(=O)Nc2ccc(S(=O)(=O)Nc3nccs3)cc2)c1 | n | n | n | n | n | n
COc1ccc(/C=C2/N=C(SCC(=O)Nc3cc(C)on3)N(c3ccccc3)C2=O)cc1 | n | n | n | n | n | n
CCCn1c(SCC(=O)Nc2cc(C)on2)nc2c1c(=O)n(C)c(=O)n2C | n | n | n | u | n | n
CNC(=O)C[C@H]1C(=O)N(C2CCCCC2)C[C@@H]1c1ccc(Br)cc1 | n | n | n | n | n | n
CC[C@]12c3[nH]c4cc(-c5ccco5)ccc4c3CCN1C(=O)[C@@H](CC(=O)NC(C)(C)C)C[C@@H]2C(=O)N1CCN(C(=O)c2ccco2)CC1 | n | n | 23µM | u | n | 15µM
CCN(CC)C(=O)Cn1nc(C)c2ccccc2c1=O | n | n | n | n | n | n
COc1ccc(NS(=O)(=O)c2ccc3oc(SC(C)C(N)=O)nc3c2)cc1 (stereo unspecified) | u | n | 16µM | x | x | 12µM
CN1OC[C@@H]2CN(Cc3cc(Cl)cc(Cl)c3)[C@H](c3cccc(Oc4ccccc4)c3)C[C@@H]21 | n | n | u | n | n | u
Cc1ncc2c(c1CNC(=O)c1ccc3c(c1)OCO3)CCN(C(=O)c1cnsn1)C2 | x | x | n[9.04 µM] | x | x | n

Screening data deposited in PubChem BioAssay by National Center for Advancing Translational Sciences (NCATS).
